# Shiga inhibitor: Shiga toxin inhibition. 9.2% of 290,000 active. inhibition, % at 38.7 µM. Vero cells, Shiga toxin protein synthesis inhibition reporter; in the data active = inhibition mostly above about 28%, no sharp cut-off; inactive = mostly below about 43%; also: 0% is about no effect
# Cycloheximide cs: counter-screen for Shiga toxin inhibitors: cycloheximide protein synthesis inhibition | cell reporter, cycloheximide protein synthesis inhibition counterscreen | max response, % | 12% of 300,000 active; in the data active = max response mostly above about 13%, no sharp cut-off; inactive = mostly below about 14%; also: read at 38.3 µM for the half of the compounds with a filed dose; 0% is about no effect
# LASV entry inh: inhibitors of Lassa virus binding or cell entry; AID 540256; Potency, µM (titrated, usually from 37.9 µM), without a hit: at the highest dose activity change, negative = inhibition, most hits filed as inhibitors; Lassa virus pseudotype entry inhibition, cell reporter; 1.2% of 300,000 active; calls by dose curve; tested in HEK293 cells; also: potency is read from the fitted curve at half-maximal effect; % is scaled to controls: 0 for no effect and ±100 for the full control effect; nearly all actives have a fitted effect of over 50% in size
# Marburg entry inh: inhibitors of Marburg virus binding or cell entry | Potency, µM (highest dose often 37.8 µM), without a hit: at the highest dose activity change, negative = inhibition, hits mostly inhibitors | AID 540276 | 1.8% of 300,000 active | Marburg virus pseudotyped entry inhibition, cell reporter; calls by dose curve; tested in HEK293 cells; also: potency is read from the fitted curve at half-maximal effect; % is scaled to controls: 0 for no effect and ±100 for the full control effect
# The depositor's hits bear a star; ? = inconclusive; . = no result shown; + = active, no number; ! = repeats disagree; [ ] = dose if it differs, or a comment. Most compounds without a hit are left out; they make up all but 12% or so of the library.
SMILES,Shiga inhibitor,Cycloheximide cs,LASV entry inh,Marburg entry inh
COc1ccc(S(=O)(=O)NCC2CCC(C(=O)NCC(OC)OC)CC2)cc1 (stereo not drawn),-4.2,1.9,-10.8%,?
O=C(COc1ccc(Br)cc1)NCCCNC(=O)c1ccncc1,-16.0,-3.9,.,.
c1ccc(-c2nc3ccccc3s2)nc1,76.0*,61.1*,?,?
Clc1ccc(-c2ccc(/C=N/Nc3cc(N4CCOCC4)nc(N4CCOCC4)n3)o2)cc1,-1.8,-2.2,6.1%,6.31µM*
Cc1ccc(SCCNC(=O)c2ccccc2F)cc1,24.9,13.3*,.,.
CCOc1ccc2nc(/N=C/c3c(C)[nH]n(-c4ccccc4)c3=O)sc2c1,61.4*,30.3*,-22.3%,3.9%
O=C(O)c1ccc2c(=O)n3cc(C(=O)c4ccccc4O)cc(Cl)c3nc2c1,-1.6,34.1*,.,.
COc1ccc(NC(=O)COC(=O)c2c3c(nc4ccccc24)CCCC3)cc1,24.8,3.9,?,?
COc1cccc2oc(-c3ccco3)cc(=O)c12,23.7,29.6*,-2.7%,-8.7%
CCC1CCCCN1CCCNC(=O)c1csc2c1CCCCC2 (stereo not drawn),-1.4,-11.3,.,.
CCN(Cc1ccc(OC)cc1)c1ccc(-c2nc(-c3ccncc3)no2)cc1[N+](=O)[O-],.,.,2.3%[46.1 µM],2.0%[46.1 µM]
O=C(NNC(=O)C1CC=CCC1)c1ccccc1Br (stereo not drawn),16.9,+,?,-6.0%
Nc1nnc(SCc2ccc(Cl)cc2)s1,+,13.6,17.3%,6.1%
Cc1ccc(CNC(=O)COc2cccc3c2OC(C)(C)C3)cc1,.,.,-23.8%,-12.8%
CCOc1cc(Br)c(COc2ccc(C)nc2[N+](=O)[O-])cc1OCC,-1.2,-3.5,?,?
COc1ccc(S(=O)(=O)Nc2cccc(-c3ccc(N4CCCC4)nn3)c2)c(OC)c1,.,.,-5.8%[46.1 µM],.
COC(=O)CCCN1C(=O)c2cccc3cccc(c23)C1=O,28.2,24.4*,29.0%,?
O=C(NCC(c1ccco1)N1CCOCC1)c1c(F)cccc1F (stereo not drawn),.,.,10.7%,-1.8%[46.1 µM]
O=C(O)CCCC(=O)Nc1nc(-c2ccccc2)cs1,-9.8,-2.7,3.5%,7.3%[46.1 µM]
O=C(O)c1cccc(Nc2c([N+](=O)[O-])c(=O)oc3ccccc23)c1,124.9*,73.4*,.,.
O=C(Nc1ccc(NC(=O)c2cc3ccccc3o2)cc1)c1ccco1,41.9,1.0,.,-7.8%[46.1 µM]
O=C(CCl)Nc1ccc(Oc2cnc3ccccc3n2)cc1,46.4,30.2*,20.6µM*,?
CC1=C(C)/C(=N\OS(=O)(=O)c2ccc(C)cc2)C=CC1=O,-6.0,-9.1,6.31µM*,1.41µM*
Cc1sc2c(c1C)c(=O)n(-c1ccc(Cl)cc1)c(=O)n2Cc1c(F)cccc1Cl,.,.,13.1%[46.1 µM],-22.4%[46.1 µM]
CC1(C)CC(=O)c2sc(NS(=O)(=O)c3ccc(Br)cc3)nc2C1,-10.5,-3.5,.,.
SMILES,Shiga inhibitor,Cycloheximide cs,LASV entry inh,Marburg entry inh
Cc1cc(CN(C)C(=O)C2CCC(=O)N(CCc3cccc(F)c3)C2)on1 (stereo not drawn),2.3,0.9,10.2%,?
COc1ccc(C(=O)NC(=S)Nc2cccnc2)cc1Cl,-3.3,-2.9,29.6%,9.4%[46.1 µM]
CCOc1cc(C(=O)Nc2ccc3oc(-c4ccc(CC)cc4)nc3c2)cc(OCC)c1OCC,.,.,-3.9%[46.1 µM],.
CCOC(=O)C1CCN(C2=C(NS(=O)(=O)c3ccc(Br)cc3)C(=O)c3ccccc3C2=O)CC1,4.9,16.0*,.,.
O=C(CN1C(=O)COc2ccc(S(=O)(=O)N3CCCCCC3)cc21)N1CCN(c2ccc(F)cc2)CC1,.,.,-22.7%[46.1 µM],-27.3%[46.1 µM]
CC(C)NC(=O)COC(=O)c1ccc(Oc2ccccc2)cc1,-5.7,3.5,?,2.5%
Cc1c(NC(=O)C(C)OC(=O)CCC2CCCC2)c(=O)n(-c2ccccc2)n1C (stereo not drawn),1.6,-3.5,.,.
COc1cc(Br)c(C2C(C#N)=C(N)Oc3n[nH]c(-c4cccnc4)c32)cc1OC (stereo not drawn),-7.9,12.7,-28.4%,?
O=C(Nc1ccc2c(c1)CCC2)C1CCN(c2c3c(nc4ncnn24)CCC3)CC1,-6.3,0.9,?,?
C=C(C)C1CC=C(C)/C(=N/NC(=O)c2ccoc2C)C1 (stereo not drawn),+,65.5*,?,1.0%
CCCOc1ccc(C(=O)Nc2ccc3oc(-c4ccc(N(C)C)cc4)nc3c2)cc1,.,.,-3.3%[46.1 µM],.
COc1ccc(CC(=O)N/N=C(\C)c2cccs2)cc1,14.6,11.0,8.7%[46.1 µM],10.3%[46.1 µM]
COc1ccc(C2C(C(N)=O)=C(C)Nc3nc(SCc4ccccc4Cl)nn32)cc1OC (stereo not drawn),.,.,-1.3%[46.1 µM],-7.8%[46.1 µM]
CC(C)(C)c1cc(C(=O)Nc2ccccc2)ccn1,20.5,25.0*,?,4.4%
COC(=O)CC1c2ccccc2C=C(/C=C/c2ccc3c(c2)OCO3)N1C(=O)OC (stereo not drawn),.,.,.,-18.2%[14.2 µM]
CCCOc1ccc2c(C)c(CC(=O)OC)c(=O)oc2c1,52.2*,31.4*,1.7%,-6.7%
Cc1cc(Cl)ccc1NC(=O)c1cc(S(=O)(=O)N2CCOCC2)cn1C,.,.,0.0%[46.1 µM],.
O=C(O)CNc1nc(Cl)ccc1[N+](=O)[O-],-22.0,-2.4,-7.6%,-7.2%[46.1 µM]
CC1CCN(c2nnc(-n3cccc3CNc3cccc(F)c3)s2)CC1,.,.,1.1%[46.1 µM],.
CCC1C(=O)n2nc(-c3ccccc3)cc2N=C1C (stereo not drawn),+,40.0*,8.6%,-7.9%
CCOC(=O)Cn1c(S(=O)(=O)Cc2cccc(F)c2)nc(-c2ccccc2)c1-c1ccccc1,8.5,7.3,7.3µM*,2.59µM*
COc1ccccc1-c1cc(-c2cc(Cl)ccc2O)n[nH]1,19.7,17.1*,5.9%,11.3%
CCOC(=O)C1CCN(C(=O)C(=O)N2CCC(C(=O)OCC)CC2)CC1,7.3,-2.2,0.0%,0.1%
Oc1ccccc1/C=N/NC(=S)NC1CC2C=CC1C2 (stereo not drawn),56.8*,35.4*,?,?
CCN(CC)CC#CCC(O)(c1ccccc1)c1ccc(Br)cc1 (stereo not drawn),-6.4,-3.4,?,23.1µM*
SMILES,Shiga inhibitor,Cycloheximide cs,LASV entry inh,Marburg entry inh
COc1ccc(NC(=O)NC(C)c2ccccc2)cc1 (stereo not drawn),-9.3,-1.7,-3.8%[46.1 µM],3.6%[46.1 µM]
CCOc1ccccc1NC(=O)Nc1ccccn1,-19.2,4.3,-12.2%[46.1 µM],?
CCNC(=O)O/N=C(\C)c1sc(-c2ccccc2)nc1C,61.0*,38.8*,-15.3%,?
Cc1cc2nn(-c3ccc(Cl)cc3)nc2cc1N,113.4*,50.5*,.,.
Cc1ccc2nc(NC(=O)c3ccc(Cn4cc(Cl)cn4)o3)sc2c1,43.4,32.8*,27.1%,-2.9%
Nn1cnnc1SCC(=O)Nc1ccc(C2CCCCC2)cc1,80.9*,50.3*,-0.3%,8.7%
N#Cc1c(NC(=O)CSc2nnc(-c3ccccc3)o2)sc2c1CCCC2,52.5*,16.4*,-19.2%,?
COC(=O)C(C)Sc1snnc1-c1ccccc1 (stereo not drawn),10.3,2.6,-8.6%,-0.8%
O=C(Cc1c(Cl)cccc1Cl)NC1=NCCS1,-4.3,4.6,.,.
C=CCOc1ccc(C2NC(=S)NC3=C2CCc2ccccc23)cc1 (stereo not drawn),19.8,25.3*,-27.9%[46.1 µM],?
